# Laboratory results reported in publication PMC4336329 (PLoS ONE, 2015).
# In all, about 310,000 compounds went through this assay and about 14,000 (4.5%) showed an effect of 50% or more. Effects have a minus sign here. The entries come from a sample that favours strong results as a whole.
# Target: human ether-à-go-go-related gene (hERG) potassium channel (human, UniProt Q12809)
# Test: primary screen, population patch clamp on CHO cells stably expressing hERG; higher = less effect of the substance
# 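Further: peak tail current of the secondary pulse compared with the same well before compound.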
# Sequence of human ether-à-go-go-related gene (hERG) potassium channel (Q12809 whole entry, looked up): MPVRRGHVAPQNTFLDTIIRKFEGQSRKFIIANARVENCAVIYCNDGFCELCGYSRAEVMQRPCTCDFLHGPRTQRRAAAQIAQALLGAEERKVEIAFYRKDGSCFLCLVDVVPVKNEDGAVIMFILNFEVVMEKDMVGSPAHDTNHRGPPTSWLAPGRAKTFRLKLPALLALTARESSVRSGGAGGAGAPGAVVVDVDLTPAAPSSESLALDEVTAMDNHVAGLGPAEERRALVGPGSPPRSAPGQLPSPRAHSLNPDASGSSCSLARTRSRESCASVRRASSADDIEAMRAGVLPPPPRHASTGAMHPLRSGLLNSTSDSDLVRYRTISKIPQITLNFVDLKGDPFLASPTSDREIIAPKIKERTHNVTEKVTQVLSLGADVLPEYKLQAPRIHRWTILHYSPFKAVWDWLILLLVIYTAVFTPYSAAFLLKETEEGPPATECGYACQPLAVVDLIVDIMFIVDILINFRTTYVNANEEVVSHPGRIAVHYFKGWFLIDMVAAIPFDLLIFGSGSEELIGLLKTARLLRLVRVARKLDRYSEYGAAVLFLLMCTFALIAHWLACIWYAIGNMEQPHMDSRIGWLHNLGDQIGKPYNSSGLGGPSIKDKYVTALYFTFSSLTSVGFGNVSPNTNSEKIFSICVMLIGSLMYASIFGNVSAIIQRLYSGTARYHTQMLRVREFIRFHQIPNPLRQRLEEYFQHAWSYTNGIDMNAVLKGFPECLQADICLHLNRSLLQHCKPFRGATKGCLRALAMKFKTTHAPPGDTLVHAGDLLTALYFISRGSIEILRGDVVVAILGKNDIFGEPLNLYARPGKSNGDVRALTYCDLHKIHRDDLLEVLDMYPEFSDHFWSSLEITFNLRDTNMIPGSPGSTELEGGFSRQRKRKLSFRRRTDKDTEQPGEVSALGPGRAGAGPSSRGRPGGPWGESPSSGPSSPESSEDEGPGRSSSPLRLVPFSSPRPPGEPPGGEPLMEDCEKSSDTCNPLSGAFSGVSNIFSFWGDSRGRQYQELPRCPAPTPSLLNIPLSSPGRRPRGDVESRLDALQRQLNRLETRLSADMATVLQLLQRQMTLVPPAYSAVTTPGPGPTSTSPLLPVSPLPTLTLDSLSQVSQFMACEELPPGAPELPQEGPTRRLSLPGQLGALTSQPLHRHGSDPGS
row,Structure (SMILES),"hERG current change (%, negative = inhibition) at 10uM [%]"
1,CCN1CCN(C(=O)C2COc3ccccc3O2)CC1 (stereo not shown),-7.48
2,O=c1c2ccccc2nc(-c2ccccc2)n1Cc1ccc(Cl)cc1,-15.7
3,c1ccc(-c2nn[nH]n2)nc1,9.49
4,O=C(Cc1cccs1)NNC(=O)c1ccc(F)cc1,3.91
5,CCc1c(C)nc2ncnn2c1N1CCC(C(=O)Nc2ccccc2)CC1,-44.4
6,CCCCNC(=S)Nc1ccc(C(F)(F)F)cc1,-52.8
7,CC(C)=CCN1CCN(Cc2nc(-c3ccccc3)cs2)CC1CCO (stereo not shown),-60.4
8,Cc1cc(C(=O)N2CCN(C/C=C/c3ccccc3)CC2)no1,-14.5
9,Cc1ccc(C)c(Nc2cc(C)nc(-c3ccccc3O)n2)c1,15
10,CCCCCCn1c(NCC)nc2c1c(=O)[nH]c(=O)n2C,-14.7
11,COc1ccc(CN(C)C(=O)c2cccc(C(=O)N(C)Cc3ccc(OC)cc3)c2)cc1,-65.6
12,O=C(NCCNc1nccc(C(F)(F)F)n1)c1cccs1,-11.3
13,Cc1nc(Nc2ccc(C(=O)O)cc2)nc(Nc2ccc(C(=O)O)cc2)c1[N+](=O)[O-],15.3
14,CCC12OC(=N)C(C#N)(C1C)C(C#N)(C#N)C(c1ccccc1)O2 (stereo not shown),2.68
15,Cc1ccc(/C=C2/Sc3ccc(C(=O)N4CCC5(CC4)OCCO5)cc3NC2=O)cc1,16.1
16,Cc1ccccc1CN1CCN(Cc2cc3ccccc3o2)CC1CCO (stereo not shown),-6.94
17,CNCc1ccccc1Sc1ccc(OC)cc1.Cl,-30.4
18,O=c1c2cc(N3CCOCC3)ccc2[nH]c(=S)n1CCCN1CCCC1,-4.98
19,CCCS(=O)(=O)N1CCC(C(=O)N2CCC(Cc3ccccc3)CC2)CC1,-63
20,CCOc1ccccc1NC(=O)C1CCCCN1S(=O)(=O)c1ccc(F)cc1 (stereo not shown),-2.26
21,Brc1ccc(-c2nnc3c4ccccc4nc(N4CCOCC4)n23)cc1,-8.42
22,COc1ccc(OCc2n[nH]c(=S)n2-c2ccc(C)cc2)cc1,0.659
23,O=C(c1cnc2n(c1=O)CCS2)N1CCN(c2ccccc2F)CC1,-5.65
24,CC(=O)NCCC(=O)Nc1nc(-c2ccccc2Cl)cs1,-9.76
25,Cl.O=[N+]([O-])c1ccc2ncnc(N3CCN(Cc4ccc5c(c4)OCO5)CC3)c2c1,-24.6
26,O=C(CSc1nnc(Cc2cccs2)n1-c1ccccc1)NC1CCCCC1,-62.5
27,COC(=O)c1ccccc1NC(=S)NC(=O)c1ccc2c(c1)OCO2,32.6
28,O=C1CC2(CCN(C(=O)c3cccc(F)c3)CC2)Oc2ccccc21,-75.1

row,Structure (SMILES),"hERG current change (%, negative = inhibition) at 10uM [%]"
1,Cc1ccccc1C(=O)NC1CCN(Cc2ccccc2)CC1,-29.1
2,CCCCOC(=O)Nc1cccc(Cl)c1C,-15.6
3,CN(C)S(=O)(=O)c1cccc(NC(=O)c2cc3ccccc3o2)c1,-13.7
4,O=C(c1cccc([N+](=O)[O-])c1)N1CCN(C/C=C/c2ccccc2)CC1,-65.9
5,COc1ccc(C(=O)c2ccsc2N)cc1,3.5
6,Cc1ccc(Cl)cc1N1CCN(C(=O)c2cc3c(=O)[nH]c4ccccc4c3n2C)CC1,8.91
7,CC(C)(CN1CCN(Cc2ccccc2)CC1)NS(=O)(=O)c1ccc(Cl)cc1,-74.7
8,CN(C)CCCN(Cc1ccccc1)C(=S)NCc1ccccc1,-24.7
9,CC(C)C[C@H](NC(=O)c1[nH]cnc1C(=O)N[C@@H](Cc1ccccc1)C(=O)OCc1ccccc1)C(=O)OCc1ccccc1,21.6
10,Cc1noc2ncnc(N3CCCC3)c12,5.93
11,CCN(CC)C(=O)Cn1cc(C(=O)C(=O)N2CCN(c3ccc(OC)cc3)CC2)c2ccccc21,16.1
12,COc1ccccc1N1CCN(C/C(C)=C/c2ccccc2)CC1,-63.4
13,CC(=O)c1ccc(OCCCC(=O)N2CCN(S(=O)(=O)c3cc(C)ccc3C)CC2)cc1,-37.1
14,CC(CNC(=O)c1ccc(Br)o1)NC(=O)c1ccc(Br)o1 (stereo not shown),-0.676
15,Cc1ccccc1NC(=S)N(CCCN1CCOCC1)Cc1cccs1,-39.9
16,CN1CCN(CCOc2ccc(Cc3ccccc3)cc2)CC1.Cl,-23.4
17,CC(C)C[C@@H](COc1ccccc1)N1CCN(Cc2ccccc2)CCC1=O,-35.4
18,Cc1ccc(/C=C/C(=O)OCC(=O)NC(=O)NCc2ccco2)cc1,18.7
19,COc1ccc(CN(Cc2cc3cc(OC)c(OC)cc3[nH]c2=O)C(=O)NC2CCCCC2)cc1,7.13
20,O=C(NCC1CCCO1)C(c1ccncc1)N(Cc1cccs1)C(=O)Cn1nnc(-c2ccc(F)cc2)n1 (stereo not shown),-60.1
21,COc1cc2c(cc1OC)CN(c1ccc([N+](=O)[O-])c(C(F)(F)F)c1)CC2,-8.39
22,Clc1ccccc1N1CCN(Cc2c[nH]c3ccccc23)CC1,-35.6
23,Cn1c(-c2sc3cc(C(F)(F)F)cnc3c2-c2ccccc2)n[nH]c1=S,20.1
24,O=C(Nc1ccc2c(c1)OCCO2)c1ccc(S(=O)(=O)N2CCCCC2)cc1,4.38
25,O=C(CN1CC[n+]2c(-c3cccs3)csc21)c1ccc(-c2ccccc2)cc1.[Br-],-54.3
26,COc1ccc(-c2nn(-c3ccccc3)cc2/C=C2/SC(=S)N(Cc3ccco3)C2=O)c(C)c1,8.73
27,O=C(Nc1ccc(F)c(F)c1)c1ccc(-n2cncn2)c([N+](=O)[O-])c1,-35.7
